SMILES strings stand for the structures. Several values for one entry are separate records, joined by “and”; a condition that tells them apart may be missing. Equal entries are not always repeated. Records with an inconclusive call do not appear. A structure can be active in one record and inactive in another. Activity calls are given as the source filed them. Unless noted, the call rests on the fitted dose curve.

Eight compounds from PubChem BioAssay (Tox21) can be followed below.

Assay [1] is described as follows: Nuclear factor erythroid 2-related factor 2/antioxidant responsive element (Nrf2/ARE) small molecule agonists: qHTS cell viability counter screen in human keratinocytes (AID 1919968; active means well fitted curve in the direction sought with a large enough effect in the repeat runs; an effect the other way counts as inactive or inconclusive; further: nearly all actives have a fitted effect of over 55% in size). In a few lines: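 Viability counter-screen: KeratinoSens reporter cells, DMSO-delivered compounds, 23 h at 37 C, CellTiter-Fluor fluorescence.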
For orientation: In qHTS, concentration-response curves come from the screen itself.

A short description of assay [2]: Nuclear factor erythroid 2-related factor 2/antioxidant responsive element (Nrf2/ARE) small molecule agonists: luciferase reporter gene qHTS assay in human keratinocytes (AID 1919969). Further: nearly all actives have a fitted effect of over 35% in size. Further: potency means the concentration at half of the fitted maximal effect.
Assay [3] addresses Gonadotropin-releasing hormone receptor (Homo sapiens) (UniProt P30968). As to the kind of experiment: Human gonadotropin-releasing hormone receptor (GnRHR) small molecule agonists, calcium flux assay in GnRHR-HEK293 cells (AID 1920063). Further: nearly all actives have a fitted effect of over 35% in size. In a few lines:
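Tox21-format agonist screen using human GnRHR-expressing HEK293 cells and a fluorescent calcium dye; kinetic 3-min fluorescence reading after compound addition, 15-point concentration series run in triplicate.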
(Calcium assays in cells follow changes in intracellular calcium, usually with a dye or a luminescent sensor.)

For assay [4], the target named is KiSS-1 receptor (Homo sapiens) (UniProt Q969F8). As to the kind of experiment: Human kisspeptin (KISS1R) small molecule agonists, calcium flux assay in KISS1R-HEK293 cells (AID 1920064; active means well fitted curve in the direction sought with a large enough effect in the repeat runs; an effect the other way counts as inactive or inconclusive). In a few lines: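 Intracellular calcium mobilization in KISS1R-HEK293 cells was recorded by fluorescence (Ex/Em 480/540) for 3 min following compound addition to cells pre-loaded 1 h with calcium dye.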
Sequence of KiSS-1 receptor (Homo sapiens) (Q969F8 whole entry, looked up): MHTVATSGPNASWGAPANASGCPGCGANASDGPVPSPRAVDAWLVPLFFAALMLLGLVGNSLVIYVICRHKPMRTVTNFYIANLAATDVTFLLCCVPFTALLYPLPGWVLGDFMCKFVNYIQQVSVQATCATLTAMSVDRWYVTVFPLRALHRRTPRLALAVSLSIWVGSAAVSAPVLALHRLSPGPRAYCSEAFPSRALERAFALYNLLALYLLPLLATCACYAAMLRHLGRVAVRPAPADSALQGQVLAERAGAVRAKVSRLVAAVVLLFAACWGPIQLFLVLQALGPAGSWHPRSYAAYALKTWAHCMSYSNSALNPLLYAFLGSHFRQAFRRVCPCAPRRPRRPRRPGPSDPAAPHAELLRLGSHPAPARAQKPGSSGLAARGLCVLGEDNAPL

The nature of assay [5]: G protein-coupled receptor (GPCR) small molecule agonists, calcium flux assay: HEK293 wild type cell line counter screen (AID 1920065). In a few lines: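 In this agonist-mode screen, ATP is the positive control and DMSO the vehicle. Cells grow 18 h before a 1 h dye incubation at 37 C; signal is taken at Ex/Em 480/540 over 3 min.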
Assay [6] in a line: p53 small molecule agonists, cell-based qHTS assay with human liver microsomes (AID 1963577). In a few lines:
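Compounds act here after metabolic activation: human liver microsomes and NADPH, both at 0.5 mg/mL final, were co-added to p53RE-bla cells. Incubation ran 16 h at 37 C, followed by LiveBLAzer detection.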

Assay [7] can be described thus: p53 small molecule agonists, cell-based qHTS assay with rat liver microsomes (AID 1963578). In a few lines:
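Read-out is beta-lactamase reporter fluorescence (LiveBLAzer, 2 h, room temperature, dark) in p53RE-bla cells treated 16 h at 37 C with compound, rat liver microsomes and NADPH, both 0.5 mg/mL final.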

The nature of assay [8]: p53 small molecule agonists, cell-based qHTS assay with human liver microsomes: qHTS cell viability counter screen (AID 1963579). Further: nearly all actives have a fitted effect of over 45% in size. Further: potency means the concentration at half of the fitted maximal effect. In a few lines: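 Cells carrying the p53 response-element beta-lactamase reporter are treated for 16 h at 37 C with test compounds in the presence of human liver microsomes and NADPH (both 0.5 mg/mL final); ATP-based CellTiter-Glo luminescence then reports viability.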

Assay [9] can be described thus: p53 small molecule agonists, cell-based qHTS assay with rat liver microsomes: qHTS cell viability counter screen (AID 1963580). Further: nearly all actives have a fitted effect of over 45% in size. In a few lines:
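Intracellular ATP, by CellTiter-Glo luminescence, defines viability. HCT-116 p53RE-bla cells, 4,000 per well, were compound-treated in the presence of rat liver microsomes and NADPH for 16 h at 37 C.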

The nature of assay [10]: p53 small molecule agonists, cell-based qHTS assay: qHTS cell viability counter screen (AID 1963581). Further: nearly all actives have a fitted effect of over 45% in size. In a few lines: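 Compounds are pinned onto HCT-116 p53RE-bla cells and left 16 h at 37 C. Following the reporter FRET read, ATP is quantified by CellTiter-Glo luminescence after 30 min at room temperature.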
The nature of assay [11]: p53 small molecule agonists, cell-based qHTS assay (AID 1963582; active means well fitted activation curve with a large enough effect in the signal ratio in the repeat runs, not every such curve was filed as active; the % refers to the signal ratio). In a few lines:
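Agonist activity was scored from beta-lactamase FRET fluorescence in p53RE-bla cells treated 16 h at 37 C with compounds in DMSO, substrate incubation being 2 h at room temperature.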

Assay [12] concerns the target 5-hydroxytryptamine receptor 2A (Homo sapiens) (UniProt P28223). The experiment in a line: 5-hydroxytryptamine receptor 2A (HTR2A) small molecule antagonists, cell-based qHTS assay (AID 1963586). Further: nearly all actives have a fitted effect of over 45% in size. In a few lines: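 Antagonist-mode intracellular calcium assay: DOI (4 nM) added after 5 min compound pre-incubation at room temperature to dye-loaded HTR2A-CHO cells. Fluorescence followed for 3 min, sampled every second.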

Assay [13] has the same target. The experiment in a line: 5-hydroxytryptamine receptor 2A (HTR2A) small molecule agonists, cell-based qHTS assay (AID 1963587). Further: nearly all actives have a fitted effect of over 30% in size. In a few lines:
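Kinetic calcium-flux fluorescence (2 min, 1 sec intervals) after compound addition in agonist mode. HTR2A-CHO cells were cultured 18 h, then dye-loaded 1 h at 37 C.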

In assay [14] the target is Muscarinic acetylcholine receptor M1 (Homo sapiens) (UniProt P11229). The experiment in a line: Cholinergic receptor muscarinic 1 (CHRM1) small molecule antagonists, cell-based qHTS assay (AID 1963588). Further: nearly all actives have a fitted effect of over 40% in size. Further: potency means the concentration at half of the fitted maximal effect. In a few lines:
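CHRM1-CHO calcium-flux assay, antagonist mode. Cells were seeded 18 h, dye-loaded 1 h at 37 C and given compound for 5 min at RT, then acetylcholine was added at 50nM. FDSS fluorescence was read 3 min; 15 concentrations, three runs.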

The target is the same in assay [15]. The experiment in a line: Cholinergic receptor muscarinic 1 (CHRM1) small molecule agonists, cell-based qHTS assay (AID 1963589). Further: nearly all actives have a fitted effect of over 35% in size. In a few lines: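 Stable CHRM1-CHO cells (human receptor) were incubated 18 h, dye-loaded for 1 h at 37 C and exposed to test compounds for agonist activity, with calcium-dependent fluorescence followed kinetically.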
A short description of assay [16]: cAMP Responsive Elements (CRE) small molecule agonists, cell-based qHTS assay (AID 1963590). In a few lines:
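FRET-based beta-lactamase readout (LiveBLAzer B/G, 2 h RT) quantified CRE activation in HEK 293T CRE-bla cells after 3 h treatment with DMSO-dissolved compounds.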

Assay [17] in a line: cAMP Responsive Elements (CRE) small molecule antagonists, cell-based qHTS assay (AID 1963591; active means well fitted inhibition curve with a large enough effect in the signal ratio in the repeat runs, not every such curve was filed as active; the % refers to the signal ratio). In a few lines:
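qHTS in CRE-bla HEK 293T cells: compound in DMSO, then 0.25 uM NKH477 (final), 3 h at 37 °C/5% CO2; beta-lactamase FRET read-out after 2 h substrate incubation.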

The target in assay [18] is Beta-2 adrenergic receptor (Homo sapiens) (UniProt P07550). As to the kind of experiment: Adrenergic beta2 receptor (ADRB2) small molecule antagonists, cell-based qHTS assay (AID 1963592). Further: series mostly up to about 92 µM; nearly all actives have a fitted effect of over 50% in size. In a few lines:
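Cells (CHO, stable ADRB2 overexpression) incubated 18-20hr at 37C; compounds added from DMSO; agonist mix (1nM isoproterenol, 100uM IBMX, 25uM Ro-20-1724) added; 0.5hr RT; d2-cAMP and anti-cAMP-cryptate added; 1hr RT; 665/615 nm read.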

In assay [19] the target is D(2) dopamine receptor (Homo sapiens) (UniProt P14416). The experiment in a line: Dopamine D2 receptor (DRD2) small molecule agonists, cell-based qHTS assay (AID 1963594). Further: nearly all actives have a fitted effect of over 35% in size. In a few lines:
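cAMP accumulation in DRD2-HEK293 cells measured by HTRF after 1 h detection; compounds added 10 min before NKH477 (200nM […]) forskolin-analogue stimulation, 30 min at room temperature, with Ro20-1724 present at 0.1 mM final.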

The target is the same in assay [20]. The experiment in a line: Dopamine D2 receptor (DRD2) small molecule antagonists, cell-based qHTS assay (AID 1963595; active means well fitted inhibition curve with a large enough effect in the signal ratio in the repeat runs, with a control signal flat; the % refers to the signal ratio). In a few lines: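 Antagonism was scored as restored cAMP in HEK293-DRD2 cells. These cells were stimulated with 200 nM NKH477 and 12 nM quinpirole for 30 min at room temperature, in the presence of 0.1 mM Ro20-1724.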

Sequence of Gonadotropin-releasing hormone receptor (Homo sapiens) (P30968 whole entry, looked up): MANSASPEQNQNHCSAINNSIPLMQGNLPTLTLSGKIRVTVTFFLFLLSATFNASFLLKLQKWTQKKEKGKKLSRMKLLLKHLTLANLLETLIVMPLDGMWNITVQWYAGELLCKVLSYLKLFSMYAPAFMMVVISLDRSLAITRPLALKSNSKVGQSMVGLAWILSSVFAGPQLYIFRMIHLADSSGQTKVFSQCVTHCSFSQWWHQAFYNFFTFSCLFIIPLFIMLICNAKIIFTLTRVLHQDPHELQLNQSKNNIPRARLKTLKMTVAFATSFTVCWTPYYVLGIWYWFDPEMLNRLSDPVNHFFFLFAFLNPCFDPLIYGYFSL
Sequence of Beta-2 adrenergic receptor (Homo sapiens) (P07550 whole entry, looked up): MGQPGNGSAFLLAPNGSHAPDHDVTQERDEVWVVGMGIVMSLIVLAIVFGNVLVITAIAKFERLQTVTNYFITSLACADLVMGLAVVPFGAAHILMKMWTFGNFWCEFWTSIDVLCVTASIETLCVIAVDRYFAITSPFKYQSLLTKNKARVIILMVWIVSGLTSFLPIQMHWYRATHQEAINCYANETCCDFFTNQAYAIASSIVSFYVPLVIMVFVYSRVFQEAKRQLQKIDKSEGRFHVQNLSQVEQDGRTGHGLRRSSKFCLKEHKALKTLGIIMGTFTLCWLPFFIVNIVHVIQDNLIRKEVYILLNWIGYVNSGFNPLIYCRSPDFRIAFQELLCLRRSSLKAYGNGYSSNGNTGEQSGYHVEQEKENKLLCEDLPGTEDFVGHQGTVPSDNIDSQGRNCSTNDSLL
Sequence of Muscarinic acetylcholine receptor M1 (Homo sapiens) (P11229 whole entry, looked up): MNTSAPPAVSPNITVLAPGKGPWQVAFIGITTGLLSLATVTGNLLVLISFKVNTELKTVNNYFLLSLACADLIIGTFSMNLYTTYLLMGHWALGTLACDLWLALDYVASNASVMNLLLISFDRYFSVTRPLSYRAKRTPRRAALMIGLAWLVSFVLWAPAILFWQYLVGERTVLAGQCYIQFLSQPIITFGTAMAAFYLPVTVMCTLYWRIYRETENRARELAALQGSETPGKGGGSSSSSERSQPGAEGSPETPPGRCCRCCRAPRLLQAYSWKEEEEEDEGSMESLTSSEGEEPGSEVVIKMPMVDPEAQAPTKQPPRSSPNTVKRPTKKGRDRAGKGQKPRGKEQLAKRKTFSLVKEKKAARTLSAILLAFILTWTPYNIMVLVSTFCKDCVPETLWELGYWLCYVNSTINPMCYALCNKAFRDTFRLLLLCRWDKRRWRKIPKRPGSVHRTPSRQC
Sequence of D(2) dopamine receptor (Homo sapiens) (P14416 whole entry, looked up): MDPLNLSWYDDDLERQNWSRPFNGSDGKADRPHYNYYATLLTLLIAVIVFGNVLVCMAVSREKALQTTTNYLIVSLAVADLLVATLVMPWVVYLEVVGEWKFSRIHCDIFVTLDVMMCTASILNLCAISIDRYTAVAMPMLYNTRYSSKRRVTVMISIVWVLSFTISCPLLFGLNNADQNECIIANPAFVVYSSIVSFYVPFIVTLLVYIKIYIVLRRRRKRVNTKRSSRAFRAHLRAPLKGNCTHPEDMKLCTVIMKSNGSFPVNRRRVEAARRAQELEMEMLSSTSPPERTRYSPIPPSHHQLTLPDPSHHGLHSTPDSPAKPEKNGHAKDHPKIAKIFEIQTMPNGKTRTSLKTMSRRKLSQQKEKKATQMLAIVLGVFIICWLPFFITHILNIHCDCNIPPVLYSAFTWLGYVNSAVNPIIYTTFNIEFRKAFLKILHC
Sequence of 5-hydroxytryptamine receptor 2A (Homo sapiens) (P28223 whole entry, looked up): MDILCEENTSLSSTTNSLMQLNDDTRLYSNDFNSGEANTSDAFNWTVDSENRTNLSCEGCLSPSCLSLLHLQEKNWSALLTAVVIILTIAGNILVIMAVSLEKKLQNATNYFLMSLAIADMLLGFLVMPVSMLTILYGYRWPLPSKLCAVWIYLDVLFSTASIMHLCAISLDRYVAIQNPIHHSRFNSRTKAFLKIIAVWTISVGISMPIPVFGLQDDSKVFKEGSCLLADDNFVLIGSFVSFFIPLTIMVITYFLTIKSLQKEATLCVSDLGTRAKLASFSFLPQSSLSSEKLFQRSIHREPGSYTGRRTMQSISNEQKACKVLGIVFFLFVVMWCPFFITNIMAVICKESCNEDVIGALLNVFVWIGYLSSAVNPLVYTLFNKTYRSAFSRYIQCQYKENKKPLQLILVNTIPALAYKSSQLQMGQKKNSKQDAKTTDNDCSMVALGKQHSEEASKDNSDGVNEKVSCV

Regarding `O=c1cc[nH]c(=S)[nH]1`, the Potency entry in assay [1], in assay [2], in assay [3], in [4], in assay [5] and in [6] was “inactive” each time. Besides, the Potency entry in assay [7], in assay [9], in assay [10], in assay [11], in [12] and in [13] was “inactive” in each case. The Potency result in [14], in [15], in [16], in [17], in [18] and in assay [19] was “inactive” each time. For the same compound, in [20], the Potency entry is “inactive”. The Potency entry in assay [8] is “inactive and 793 nM (active)”.
In the case of `CCCCOC(=O)CC(CC(=O)OCCCC)(OC(C)=O)C(=O)OCCCC`, the Potency entry in assay [1], in assay [2], in assay [3], in assay [4], in [5] and in assay [6] was “inactive” each time. In addition, the Potency entry in [7], in [8], in assay [9], in [10], in assay [11] and in [12] was “inactive” throughout. Also, the Potency entry in assay [13], in assay [14], in [15], in assay [16], in assay [17] and in assay [18] was “inactive” throughout. The Potency entry in assay [19] and in [20] was “inactive” each time.
With `O=c1[nH]nnc2ccccc12`, the Potency result in assay [1], in assay [2], in assay [3], in [4], in assay [5] and in assay [6] was “inactive” each time. Besides, the Potency entry in [7], in [8], in assay [9], in assay [10], in [11] and in assay [12] was “inactive” throughout. The Potency entry in assay [13], in assay [14], in [15], in assay [16], in [17] and in assay [18] was “inactive” each time. Also, the Potency result in assay [19] and in assay [20] was “inactive” each time.
In the case of `NNc1ccc(C(=O)O)cc1`, the Potency entry in assay [1], in [3], in [4], in assay [5], in assay [6] and in assay [7] was “inactive” in each case. Moreover, the Potency result in assay [8], in assay [9], in assay [10], in assay [11], in assay [12] and in assay [13] was “inactive” each time. Also, the Potency result in [14], in assay [15], in assay [16], in [17], in [18] and in [19] was “inactive” throughout. For the same compound, the Potency result in assay [20] is “inactive”. The Potency in assay [2] is 22 µM (active) and 30.9 µM (active).
Turning to `CCOCCO`, the Potency result in assay [1], in assay [2], in [3], in assay [4], in assay [5] and in [6] was “inactive” throughout. The Potency entry in assay [7], in [8], in [9], in assay [10], in [11] and in [12] was “inactive” each time. Besides, the Potency result in assay [13], in [14], in assay [15], in assay [16], in [17] and in [18] was “inactive” in each case. In addition, the Potency result in assay [19] and in [20] was “inactive” each time.
Regarding `OC[C@]1(O)OC[C@@H](O)[C@H](O)[C@@H]1O`, the Potency entry in assay [1], in assay [2], in assay [3], in [4], in assay [5] and in assay [6] was “inactive” in each case. Further, the Potency result in assay [7], in assay [8], in assay [9], in assay [10], in [11] and in assay [12] was “inactive” each time. Further, the Potency entry in assay [13], in assay [14], in [15], in assay [16], in [17] and in assay [18] was “inactive” throughout. For the same compound, in [20], the Potency result was “inactive”.
For the compound `OCc1ccc(Cl)cc1Cl`, the Potency result in assay [1], in assay [2], in assay [3], in assay [4], in assay [5] and in assay [6] was “inactive” in each case. Moreover, the Potency result in assay [7], in [8], in assay [9], in assay [10], in assay [11] and in assay [12] was “inactive” throughout. For the same compound, the Potency entry in assay [13], in [14], in [15], in [16], in [17] and in assay [18] was “inactive” in each case. Besides, the Potency entry in assay [19] and in assay [20] was “inactive” each time.
In the case of `Oc1ccc2ccccc2c1N=Nc1ccccc1`, the Potency result in assay [1], in [3], in assay [4], in [5], in assay [6] and in assay [7] was “inactive” throughout. Further, the Potency result in [8], in assay [9], in [10], in assay [11], in assay [12] and in [13] was “inactive” each time. In addition, the Potency entry in assay [15], in assay [16], in assay [17], in [18] and in [19] was “inactive” throughout. The Potency in assay [2] was 30.6 µM (active) and 21.7 µM (active); in [14], 472 nM (active) and inactive.
